Results from the supplement of paper PMC4166925.
± gives the standard deviation of the averaged measurements. Over roughly 33,000 sequences, “E-score (dimensionless, -0.5 to 0.5)” has its median near -0.049; the highest 2% begin near 0.37. The entries come from a sample that favours the highest values as a whole.

test system: T1, PmTbr T-box DNA-binding domain (GST fusion); experiment: PBM E-score of 8-mer (E-score (dimensionless, -0.5 to 0.5)); Tbr is Tbrain of the sea star Patiria miniata (Pm) or the sea urchin Strongylocentrotus purpuratus (Sp); higher = stronger binding preference; settings: the construct has about 5 more residues each side
T1 sequence: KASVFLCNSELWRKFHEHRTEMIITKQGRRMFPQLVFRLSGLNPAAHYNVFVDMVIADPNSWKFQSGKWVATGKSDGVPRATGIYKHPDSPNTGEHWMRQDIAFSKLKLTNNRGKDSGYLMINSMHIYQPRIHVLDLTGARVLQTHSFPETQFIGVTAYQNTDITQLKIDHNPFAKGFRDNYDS
Outline: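 Expression of GST-fused Tbr T-box DNA-binding domains, each holding the full T-box plus roughly five flanking residues, was carried out in BL21 E. coli at 20 °C, with purification by glutathione affinity chromatography. Universal Agilent arrays made double-stranded by primer extension were incubated with the protein at 200 nM in PBS (pH 7.5), then scanned and quantified. All ungapped 8-mers were scored from probe intensities, and each received an enrichment E-score from the Universal PBM Analysis Suite, averaged over duplicate arrays.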

Sequence	PBM E-score of 8-mer
AGCTATAA	-0.182 ± 0.011
GGGGTTGA	-0.000915 ± 0.043
CGCTCACC	0.0475 ± 0.083
CTCTGTGC	-0.0888 ± 0.082
GCTTTACC	-0.126 ± 0.066
GCAACACA	0.311 ± 0.0054
TACACCAA	0.0439 ± 0.018
CACTTAAA	0.158 ± 0.01
GTATCTCA	0.138 ± 0.024
GACAACAA	0.194 ± 0.046
ATTGCGCG	0.0393 ± 0.076
ACACCTGG	0.466 ± 0.0053
ATTAGGTA	-0.131 ± 0.0089
CACCTGAA	0.312 ± 0.0079
CGTGACGC	0.232 ± 0.0054
AAGTGTTC	0.298 ± 0.012
GAGTTGCC	0.0293 ± 0.068
AAGGAGGC	-0.181 ± 0.009
GTGTCACA	0.445 ± 0.0066
GGCTGGAA	-0.127 ± 0.064
TCGCGCGA	0.3886 ± 0.0024
GACCTTCA	-0.0991 ± 0.0084

Sequence	PBM E-score of 8-mer
CAGGTGAA	0.1748 ± 0.0016
TGGCTGAA	-0.23 ± 0.083
GCATAGTA	-0.202 ± 0.024
GACACTGA	0.157 ± 0.016
CGATCTTA	-0.0203 ± 0.061
AGAGTTGC	0.0099 ± 0.0045
ATTCTCGG	-0.082 ± 0.071
GGTAAACC	0.131 ± 0.039
ACGTGATG	0.137 ± 0.028
CGCGAACC	0.328 ± 0.0044
TCGAAAGA	-0.172 ± 0.05
AACACATG	0.317 ± 0.013
GTTTCGCA	0.3685 ± 0.0028
CTCACCGA	0.00965 ± 0.039
CGCTGTTA	0.0368 ± 0.0067
CATAGTAG	-0.286 ± 0.031
AGCACCAC	0.115 ± 0.054
AAGTGATG	0.28 ± 0.0076
AGGGTATG	-0.218 ± 0.032
AAAGGTGA	0.398 ± 0.025
AAGGTGGA	-0.0394 ± 0.074
AGCCACGC	-0.0441 ± 0.025

Sequence	PBM E-score of 8-mer
CACCACAC	0.367 ± 0.018
ATGTGAGG	0.215 ± 0.026
ACTCACTA	0.144 ± 0.02
ATGCGATC	-0.0333 ± 0.042
GGTGCAAC	0.299 ± 0.033
CTCGCGCA	0.191 ± 0.024
CTGGCGAC	0.124 ± 0.059
CCGGCTGC	-0.125 ± 0.1
ATGTTATA	-0.0814 ± 0.076
ACACCCGA	0.422 ± 0.012
CTAACACA	0.374 ± 0.035
CTAGATTC	0.139 ± 0.039
AACCAGCA	-0.18 ± 0.047
ACCTGCGT	0.112 ± 0.063
AGTGACAC	0.44 ± 0.0087
ACTAACAA	0.214 ± 0.032
ACACTTTA	0.338 ± 0.029
ATTCACGC	0.4258 ± 0.0014
AAGGTGTG	0.4811 ± 0.0016
AGTTGCGA	0.412 ± 0.0052
ATTAGCAG	0.129 ± 0.045
CCGTCACA	0.325 ± 0.024

Sequence	PBM E-score of 8-mer
TAGGTCGA	-0.111 ± 0.085
ATGGACTG	-0.165 ± 0.016
GGTGTCGA	0.461 ± 0.0086
GTGCCAAC	0.403 ± 0.0056
AGTGACAG	0.357 ± 0.0084
AATGTGTA	0.226 ± 0.029
CTTAAGAC	-0.218 ± 0.055
GGGTGATA	0.368 ± 0.0085
CGTCGCAC	0.332 ± 0.021
CGGTCAAA	-0.18 ± 0.0046
CCCTCTGC	0.0209 ± 0.072
CACACACC	0.428 ± 0.021
CCCTGGGA	-0.131 ± 0.0026
AGTCACCC	-0.0493 ± 0.13
AAGACACC	0.3306 ± 0.0024
CACCCATC	0.201 ± 0.011
ATCATCAC	0.381 ± 0.008
ATAGGTGC	0.414 ± 0.0057
CTGCTCAA	-0.0839 ± 0.036
ACCCCCTC	-0.00817 ± 0.062
AACCTTCC	-0.196 ± 0.038
ACACTTAC	0.412 ± 0.0079

Sequence	PBM E-score of 8-mer
AAAAGGTG	0.442 ± 0.012
ATGGAGGA	-0.217 ± 0.015
AATGTGAT	0.258 ± 0.039
GAGGAATA	-0.274 ± 0.02
AGCAGAAC	-0.287 ± 0.013
CGGTGATA	0.187 ± 0.0068
GCACACAC	0.219 ± 0.039
ACATTTGA	0.038 ± 0.044
CCAGGTGA	0.339 ± 0.023
GGAGACAC	0.142 ± 0.084
AGTTGCGC	0.0703 ± 0.035
AACTTCCG	-0.141 ± 0.013
AAAGGTAA	-0.21 ± 0.041
AGACGTAA	-0.2 ± 0.092
CTATACCA	-0.205 ± 0.013
AGAGGTCA	-0.0997 ± 0.006
AAGTGCTA	0.448 ± 0.016
ACTTGTTA	0.372 ± 0.044
AGGTGGTG	0.385 ± 0.042
CGCTTTCA	0.0848 ± 0.014
ATCACTTG	0.216 ± 0.045
